Results from PubChem BioAssay (EPA / NIEHS).
Where “and” joins values, the source holds several entries; their conditions need not be identical. Equal values may be shown once. Results filed as inconclusive are left out. Some structures have more than one record in an assay (separate samples or runs), and their calls can disagree. Calls of active or inactive are those of the source. How the source made its calls, unless noted: active means hit-call score of the fitted dose curve at least 0.9, where 1 is the maximum; inactive means score below 0.9.

Key:
[1] = read-out: Interleukin-8 (IL8), CXCL8 (gene 3576); experiment: BSK_3C_IL8: BioMAP Diversity Plus: 3C Assay for Interleukin-8 (IL8) Biomarker Activity (AID 2283020); details: primary human endothelial cells (HUVEC); actives raise or lower the signal
Summary of the method: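 Endothelial primary cells of human umbilical vein origin are dosed with chemical; after 24 h the IL-8 biomarker is measured by ELISA, and concentration–response is fitted in both directions versus DMSO.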

[2] = read-out: Monokine induced gamma interferon (MIG), CXCL9 (gene 4283); experiment: BSK_3C_MIG: BioMAP Diversity Plus: 3C Assay for Monokine induced gamma interferon (MIG) Biomarker Activity (AID 2283021); details: primary human endothelial cells (HUVEC); actives raise or lower the signal
Summary of the method: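 Endothelial primary cells (human umbilical vein) are dosed with test chemical in the 3C system. MIG levels are measured by ELISA at 24 h and fitted in both directions relative to DMSO.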

[3] = target: human Vitamin D Receptor (VDR), VDR (gene 7421) (UniProt P11473); experiment: ATG_VDR_TRANS: Attagene TRANS-FACTORIAL HepG2 Assay for human Vitamin D Receptor (VDR) (AID 2283022; active means hit-call score of the fitted dose curve at least 0.9, where 1 is the maximum)
Chain of human Vitamin D Receptor (VDR), VDR (gene 7421) (P11473 whole entry, looked up, the tested form may be a part): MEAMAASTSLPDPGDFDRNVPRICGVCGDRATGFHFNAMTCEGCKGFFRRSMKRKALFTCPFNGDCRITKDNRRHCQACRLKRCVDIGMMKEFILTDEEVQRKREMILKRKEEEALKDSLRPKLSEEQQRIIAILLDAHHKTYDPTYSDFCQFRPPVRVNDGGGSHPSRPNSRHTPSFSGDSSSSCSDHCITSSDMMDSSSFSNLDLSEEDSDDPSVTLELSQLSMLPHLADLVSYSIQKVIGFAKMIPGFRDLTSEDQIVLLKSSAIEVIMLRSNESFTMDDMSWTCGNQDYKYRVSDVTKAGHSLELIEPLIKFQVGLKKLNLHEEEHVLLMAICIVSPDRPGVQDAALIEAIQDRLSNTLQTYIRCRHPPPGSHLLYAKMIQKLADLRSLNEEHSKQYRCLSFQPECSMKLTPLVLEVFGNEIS
Summary of the method: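 Transactivation by an exogenous VDR-Gal4 chimera in transiently transfected HepG2 cells was measured as reporter transcript level 24 hours after chemical treatment. RT-PCR products were analysed by capillary electrophoresis and fitted in the positive direction relative to DMSO.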

[4] = BSK_3C_SRB: Viability Assessment in the BioMAP Diversity Plus: 3C Assay (AID 2283023); details: primary human endothelial cells (HUVEC);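 further: fitted both ways against DMSO so a hit may be signal rise or drop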
Summary of the method: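 Cytotoxicity readout in parallel HUVEC 3C cultures: after 24 h compound exposure, cells fixed with 10% TCA, stained with 0.1% SRB and read at 560 nm. Gain or loss relative to DMSO fitted.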

[5] = read-out: Matrix Metallopeptidase 1 (MMP1), MMP1 (gene 4312); experiment: BSK_BE3C_MMP1: BioMAP Diversity Plus: BE3C Assay for Matrix Metallopeptidase 1 (MMP1) Biomarker Activity (AID 2283024); details: primary human bronchial epithelial cells; actives raise or lower the signal
Summary of the method: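 MMP1 signal, measured by ELISA after a 24 h chemical exposure of human primary bronchial epithelial cells, is analysed with bidirectional fitting using DMSO as negative control.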

[6] = read-out: Pselectin, SELP (gene 6403); experiment: BSK_4H_Pselectin: BioMAP Diversity Plus: 4H Assay for Pselectin Biomarker Activity (AID 2283026); details: primary human endothelial cells (HUVEC); actives raise or lower the signal
Summary of the method: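 Endothelial primary cells (human umbilical vein) are dosed, incubated 24 h, and assayed for surface P-selectin by ELISA; responses in either direction are fitted relative to the DMSO negative control.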

[7] = BSK_4H_SRB: Viability Assessment in the BioMAP Diversity Plus: 4H Assay (AID 2283027); details: primary human endothelial cells (HUVEC);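 further: cells exposed to compound for 24 h before staining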;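 on AC50: curves fitted both ways versus DMSO so AC50 may be loss or gain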
Summary of the method: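 Cytotoxicity readout: sulforhodamine B (0.1%) staining of total protein after 10% TCA fixation, measured at 560 nm in human umbilical vein endothelium at 24 h. DMSO set the baseline; fitting was bidirectional.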

[8] = BSK_BE3C_SRB: Viability Assessment in the BioMAP Diversity Plus: BE3C Assay (AID 2283028); details: primary human bronchial epithelial cells;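 on AC50: fitted both ways so AC50 may mark signal gain or loss versus DMSO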
Summary of the method: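 Cytotoxicity read-out: SRB (0.1%) staining of TCA-fixed (10%) human lung bronchial epithelial cells, absorbance 560 nm, 24 h post-dosing. Curves fitted both directions relative to DMSO.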

[9] = read-out: Thrombomodulin, THBD (gene 7056); experiment: BSK_3C_Thrombomodulin: BioMAP Diversity Plus: 3C Assay for Thrombomodulin Biomarker Activity (AID 2283029); details: primary human endothelial cells (HUVEC); actives raise or lower the signal
Summary of the method: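 Endothelial cells from umbilical vein are dosed with test chemical and incubated 24 h. Thrombomodulin is then quantified by ELISA, with DMSO serving as negative control and activity baseline.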

[10] = read-out: Urokinase-type plasminogen activator receptor (uPAR), PLAUR (gene 5329); experiment: BSK_4H_uPAR: BioMAP Diversity Plus: 4H Assay for Urokinase-type plasminogen activator receptor (uPAR) Biomarker Activity (AID 2283030); details: primary human endothelial cells (HUVEC); actives raise or lower the signal
Summary of the method: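 uPAR level read by ELISA on HUVEC cultures (BioMAP 4H) 24 h post-dosing, analyzed for gain or loss relative to DMSO. Parallel SRB staining assessed overt cytotoxicity.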

[11] = read-out: Vascular endothelial growth factor receptor 2 (Homo sapiens) (UniProt P35968); experiment: BSK_4H_VEGFRII: BioMAP Diversity Plus: 4H Assay for Vascular endothelial growth factor receptor 2 (VEGFR2) Biomarker Activity (AID 2283031); details: primary human endothelial cells (HUVEC); actives raise or lower the signal
Summary of the method: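 Measured by ELISA after 24 h of compound treatment: VEGFR2 on primary human umbilical vein endothelial cells, fitted in both directions relative to DMSO. Parallel cultures received SRB staining (560 nm) for overt cytotoxicity.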

[12] = read-out: Human Leukocyte Antigen - DR isotype (HLADR), HLA-DRA (gene 3122); experiment: BSK_BE3C_HLADR: BioMAP Diversity Plus: BE3C Assay for Human Leukocyte Antigen - DR isotype (HLADR) Biomarker Activity (AID 2283032); details: primary human bronchial epithelial cells; actives raise or lower the signal
Summary of the method: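 Chemicals are dosed onto BE3C bronchial epithelial cultures of human origin and left 24 h. HLA-DR is then measured by ELISA, and the endpoint is fitted in both directions using DMSO as the activity baseline.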

[13] = read-out: Vascular cell adhesion molecule 1 (VCAM1), VCAM1 (gene 7412); experiment: BSK_4H_VCAM1: BioMAP Diversity Plus: 4H Assay for Vascular cell adhesion molecule 1 (VCAM1) Biomarker Activity (AID 2283033); details: primary human endothelial cells (HUVEC); actives raise or lower the signal;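 further: cell-surface VCAM-1 protein measured by ELISA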
Summary of the method: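 Chemicals are added to primary human umbilical vein endothelial cells. After 24 h, VCAM-1 levels are measured by ELISA. Values come from bidirectional fitting referenced to DMSO.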

[14] = read-out: Interferon-gamma inducible Protein 10 (IP10), CXCL10 (gene 3627); experiment: BSK_BE3C_IP10: BioMAP Diversity Plus: BE3C Assay for Interferon-gamma inducible Protein 10 (IP10) Biomarker Activity (AID 2283034); details: primary human bronchial epithelial cells; actives raise or lower the signal
Summary of the method: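 IP-10 quantified by ELISA serves as the endpoint. Cells: primary human bronchial epithelium, read 24 h after compound addition. Activity is derived by bidirectional fitting with DMSO as negative control.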

[15] = read-out: Monokine induced gamma interferon (MIG), CXCL9 (gene 4283); experiment: BSK_BE3C_MIG: BioMAP Diversity Plus: BE3C Assay for Monokine induced gamma interferon (MIG) Biomarker Activity (AID 2283035); details: primary human bronchial epithelial cells; actives raise or lower the signal;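 further: MIG protein measured by ELISA in BE3C cultures after 24 h of dosing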
Summary of the method: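 hu bronchial epithelial 1° cells, 24 h cpd; MIG by ELISA; bidirectional fit, DMSO = baseline.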

[16] = read-out: Transforming growth factor beta 1 (TGFb1), TGFB1 (gene 7040); experiment: BSK_BE3C_TGFb1: BioMAP Diversity Plus: BE3C Assay for Transforming growth factor beta 1 (TGFb1) Biomarker Activity (AID 2283036); details: primary human bronchial epithelial cells; actives raise or lower the signal
Summary of the method: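 Bronchial epithelial primary cells are treated with test chemical, then TGF-b1 is quantified by ELISA after 24 hours. Values derive from bidirectional fitting against DMSO, with cytotoxicity checked by SRB staining in parallel cultures.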

[17] = read-out: Plasminogen activator inhibitor-1 (PAI1), SERPINE1 (gene 5054); experiment: BSK_BE3C_PAI1: BioMAP Diversity Plus: BE3C Assay for Plasminogen activator inhibitor-1 (PAI1) Biomarker Activity (AID 2283037); details: primary human bronchial epithelial cells; actives raise or lower the signal
Summary of the method: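 Values derive from bidirectional fitting against DMSO baseline of PAI-1 levels, measured by ELISA in human bronchial epithelial cells 24 h after compound addition.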

[18] = read-out: urokinase plasminogen activator (uPA), PLAU (gene 5328); experiment: BSK_BE3C_uPA: BioMAP Diversity Plus: BE3C Assay for urokinase plasminogen activator (uPA) Biomarker Activity (AID 2283038); details: primary human bronchial epithelial cells; actives raise or lower the signal
Summary of the method: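 ELISA for uPA on human primary bronchial epithelial cultures 24 h post-treatment, gain or loss against DMSO. Parallel SRB staining (0.1% after 10% TCA fixation, 560 nm) assessed overt cytotoxicity.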

[19] = read-out: Urokinase-type plasminogen activator receptor (uPAR), PLAUR (gene 5329); experiment: BSK_BE3C_uPAR: BioMAP Diversity Plus: BE3C Assay for Urokinase-type plasminogen activator receptor (uPAR) Biomarker Activity (AID 2283039); details: primary human bronchial epithelial cells; actives raise or lower the signal
Summary of the method: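 Steps: dose human primary bronchial epithelial cells, incubate 24 h, measure uPAR by ELISA, then fit gain- or loss-of-signal response bidirectionally relative to DMSO.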

[20] = read-out: Interleukin-6 (IL6), IL6 (gene 3569); experiment: BSK_CASM3C_IL6: BioMAP Diversity Plus: CASM3C Assay for Interleukin-6 (IL6) Biomarker Activity for (AID 2283040); details: primary human coronary artery smooth muscle cells; actives raise or lower the signal

Measured: AC50

C[C@]12CC[C@H]3C(=CCc4cc(O)ccc43)[C@@H]1CCC2=O
active: [14] 6.48 µM
inactive: [1] | [2] | [3] | [4] | [5] | [6] | [7] | [8] | [9] | [10] | [11] | [12] | [13] | [15] | [16] | [17] | [18] | [19] | [20]

O=C(Cl)C(F)(F)C(F)(F)C(F)(F)C(F)(F)C(F)(F)C(F)(F)F
active: [1] 27 µM | [5] 29.3 µM and 30 µM
inactive: [1] | [2] | [3] | [4] | [5] | [6] | [7] | [8] | [9] | [10] | [11] | [12] | [13] | [14] | [15] | [17] | [18] | [20]

CCN(CC)c1ccc(C=O)cc1
inactive: [1] | [2] | [3] | [4] | [5] | [6] | [7] | [8] | [9] | [10] | [11] | [12] | [13] | [14] | [15] | [16] | [17] | [18] | [20]

O=C(O)C(F)(F)C(F)(F)C(F)(F)C(F)(F)C(F)(F)C(F)(F)C(F)F
active: [1] 30 µM | [5] 12 µM
inactive: [1] | [2] | [3] | [4] | [5] | [6] | [7] | [8] | [9] | [10] | [11] | [12] | [13] | [14] | [15] | [17] | [18] | [19] | [20]

O=C(O)C(F)(F)C(F)(F)C(F)(F)OC(F)(C(F)(F)F)C(F)(F)F
active: [5] 37 µM
inactive: [1] | [2] | [3] | [4] | [5] | [6] | [7] | [8] | [9] | [10] | [11] | [12] | [13] | [14] | [15] | [17] | [18] | [19] | [20]

CC1=CC2C3C=CC(C3)C2C1C (stereo not drawn)
inactive: [1] | [2] | [3] | [4] | [5] | [6] | [7] | [8] | [9] | [10] | [11] | [12] | [13] | [14] | [15] | [16] | [18] | [20]

FC(F)(F)C(F)(F)C(F)(F)C(F)(F)C(F)(F)C(F)(F)CC[Si](Cl)(Cl)Cl
inactive: [1] | [2] | [3] | [4] | [5] | [6] | [7] | [8] | [9] | [10] | [11] | [12] | [13] | [14] | [15] | [17] | [18] | [19] | [20]

O=C(O)C(F)(F)OC(F)(F)C(F)(F)OC(F)(F)C(F)(F)OC(F)(F)F
inactive: [1] | [2] | [3] | [4] | [6] | [7] | [8] | [9] | [10] | [11] | [12] | [13] | [14] | [15] | [18] | [20]
active: [5] 2.78 µM and 3.97 µM and 11.8 µM | [12] 9.98 µM | [14] 7.49 µM

CC(C)CCCC(C)CCO (stereo not drawn)
active: [4] 33.8 µM | [6] 31.2 µM | [7] 28.8 µM | [8] 7.28 µM | [12] 29.1 µM | [14] 14.4 µM | [16] 20 µM | [18] 28.6 µM | [19] 24.9 µM | [20] 32.5 µM
inactive: [1] | [2] | [3] | [5] | [9] | [10] | [11] | [13] | [15]

O=S(=O)(O)CCC(F)(F)C(F)(F)C(F)(F)C(F)(F)F
inactive: [1] | [2] | [3] | [4] | [5] | [6] | [7] | [8] | [9] | [10] | [11] | [12] | [13] | [14] | [15] | [18] | [20]
active: [1] 30 µM

Brc1nc2ccccc2s1
inactive: [1] | [2] | [3] | [4] | [5] | [6] | [7] | [8] | [9] | [10] | [11] | [12] | [13] | [14] | [15] | [16] | [17] | [18] | [19] | [20]
